# Values without a mark were called inactive. Records with an inconclusive call do not appear. Where a call stands in place of a potency, no number is given. Activity calls are given as the source filed them. Calls follow the shape of the dose curve; as a rule, active = well fitted curve in the direction sought with a large enough effect in the repeat runs; inconclusive = weak or mixed curves; inactive = no such curve, though single readings can be large; an effect the other way counts as inactive or inconclusive.
# Assays:
# [1] = qHTS RealTime-Glo MT Cell Viability Assay in HEK293 cells - 16 hour (AID 1224872); also: nearly all actives have a fitted effect of over 50% in size; also: potency is read from the fitted curve at half-maximal effect
# In short: (§1)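 HEK293 cells were seeded at 600 cells/well together with NanoLuc luciferase and cell-permeant prosubstrate, preincubated 5 h at 37 C/5% CO2, then given compound in DMSO by pintool. Luminescence from viable-cell prosubstrate reduction was read repeatedly over 40 h.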
# [2] = qHTS RealTime-Glo MT Cell Viability Assay in HepG2 cells - 8 hour (AID 1224873); also: nearly all actives have a fitted effect of over 55% in size; also: potency is read from the fitted curve at half-maximal effect
# In short: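 HepG2 cells mixed with RealTime-Glo MT reagents (NanoLuc plus cell-permeant prosubstrate) were seeded at 600 cells/well, incubated 5 h at 37 C/5% CO2, then pinned with compounds in DMSO; nonlytic luminescence tracked viability during 40 h treatment.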
# [3] = qHTS RealTime-Glo MT Cell Viability Assay in HEK293 cells - 40 hour (AID 1224874); conditions: RealTime-Glo luminescence; max response: stronger effect = lower value; also: nearly all actives have a fitted effect of over 50% in size; also: potency is read from the fitted curve at half-maximal effect
# In short: (§2)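 Tox21 screen in HEK293 using RealTime-Glo MT chemistry, with cells and reagent co-dispensed. Luminescence proportional to viable cell number was captured at intervals during 40 h compound exposure at 37 C.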
# [4] = A CellTox Green Cytotoxicity Assay to monitor cytotoxicity in HEK293 cells - 24 hour (AID 1224875); also: nearly all actives have a fitted effect of over 45% in size; also: potency is read from the fitted curve at half-maximal effect
# In short: (§3)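 Seeding of HEK293 cells together with cytotoxicity dye preceded a 5 h incubation at 37 C/5% CO2. Test compounds in DMSO were then added and fluorescence monitored across 40 h.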
# [5] = A CellTox Green Cytotoxicity Assay to monitor cytotoxicity in HepG2 cells - 16 hour (AID 1224876); also: nearly all actives have a fitted effect of over 45% in size; also: potency is read from the fitted curve at half-maximal effect
# In short: (§4)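 Nonlytic assay: viable cells exclude the dye, so fluorescence scales with cell death. HepG2 at 600 cells/well, compounds added after 5 h, signal read across 40 h.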
# [6] = A CellTox Green Cytotoxicity Assay to monitor cytotoxicity in HepG2 cells - 24 hour (AID 1224878); also: nearly all actives have a fitted effect of over 45% in size; also: potency is read from the fitted curve at half-maximal effect
# In short: as §4
# [7] = A CellTox Green Cytotoxicity Assay to monitor cytotoxicity in HepG2 cells - 40 hour (AID 1224879); also: nearly all actives have a fitted effect of over 40% in size; also: potency is read from the fitted curve at half-maximal effect
# In short: as §4
# [8] = qHTS RealTime-Glo MT Cell Viability Assay in HEK293 cells - 0 hour (AID 1224880); also: top concentration of the series differs between compounds; nearly all actives have a fitted effect of over 45% in size
# In short: as §2
# [9] = A CellTox Green Cytotoxicity Assay to monitor cytotoxicity in HEK293 cells - 32 hour (AID 1224881); also: nearly all actives have a fitted effect of over 40% in size; also: potency is read from the fitted curve at half-maximal effect
# In short: as §3
# [10] = A CellTox Green Cytotoxicity Assay to monitor cytotoxicity in HepG2 cells - 0 hour (AID 1224882); also: nearly all actives have a fitted effect of over 35% in size
# In short: as §4
# [11] = A CellTox Green Cytotoxicity Assay to monitor cytotoxicity in HepG2 cells - 32 hour (AID 1224883); also: nearly all actives have a fitted effect of over 50% in size; also: potency is read from the fitted curve at half-maximal effect
# In short: as §4
# [12] = A CellTox Green Cytotoxicity Assay to monitor cytotoxicity in HEK293 cells - 8 hour (AID 1224884); also: nearly all actives have a fitted effect of over 35% in size; also: potency is read from the fitted curve at half-maximal effect
# In short: as §3
# [13] = qHTS RealTime-Glo MT Cell Viability Assay in HepG2 cells - 16 hour (AID 1224885); also: nearly all actives have a fitted effect of over 50% in size; also: potency is read from the fitted curve at half-maximal effect
# In short: (§5)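 HepG2 cells were seeded at 600 cells/well together with NanoLuc luciferase and a cell-permeant prosubstrate, preincubated 5 h at 37 C/5% CO2, then pin-dosed with compounds in DMSO. Nonlytic luminescence from viable cells was read at each time point.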
# [14] = qHTS RealTime-Glo MT Cell Viability Assay in HEK293 cells - 24 hour (AID 1224886); also: nearly all actives have a fitted effect of over 50% in size; also: potency is read from the fitted curve at half-maximal effect
# In short: as §1
# [15] = qHTS RealTime-Glo MT Cell Viability Assay in HEK293 cells - 8 hour (AID 1224887); also: nearly all actives have a fitted effect of over 50% in size; also: potency is read from the fitted curve at half-maximal effect
# In short: as §2
# [16] = A CellTox Green Cytotoxicity Assay to monitor cytotoxicity in HEK293 cells - 16 hour (AID 1224888); also: nearly all actives have a fitted effect of over 35% in size; also: potency is read from the fitted curve at half-maximal effect
# In short: as §3
# [17] = qHTS RealTime-Glo MT Cell Viability Assay in HepG2 cells - 0 hour (AID 1224889); also: nearly all actives have a fitted effect of over 50% in size
# In short: as §5
# [18] = qHTS assay to identify small molecule antagonists of the estrogen receptor alpha (ER-alpha) signaling pathway using the BG1 cell line in the presence of 0.1 nM 17-beta-estradiol - cell viability counter screen (AID 1259241); also: nearly all actives have a fitted effect of over 40% in size
# In short: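 VM7Luc4E2 cells (endogenous full-length ER-alpha, 4xERE-luciferase), cultured 5 days in charcoal-stripped serum, exposed to compounds with 0.1 nM 17beta-estradiol (final) for 22 hr at 37C. Viability read in same wells as live-cell protease fluorescence after 30 min.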
# [19] = A CellTox Green Cytotoxicity Assay to monitor cytotoxicity in HepG2 cells - 8 hour (AID 1224890); also: nearly all actives have a fitted effect of over 45% in size; also: potency is read from the fitted curve at half-maximal effect
# In short: as §4
# [20] = qHTS RealTime-Glo MT Cell Viability Assay in HepG2 cells - 32 hour (AID 1224877); also: nearly all actives have a fitted effect of over 55% in size; also: potency is read from the fitted curve at half-maximal effect
# In short: as §5
smiles,measurement,setting,value
CCOC(OCC)C(=O)c1ccccc1,Potency,[1],inactive
same,Potency,[2],inactive
same,max response,[3],0.351%
same,Potency,[4],inactive
same,Potency,[5],inactive
same,Potency,[6],inactive
same,Potency,[7],inactive
same,Potency,[8],inactive
same,Potency,[9],inactive
same,Potency,[10],inactive
same,Potency,[11],inactive
same,Potency,[12],inactive
same,Potency,[13],inactive
same,Potency,[14],inactive
same,Potency,[15],inactive
same,Potency,[16],inactive
same,Potency,[17],inactive
same,Potency,[18],inactive
O[C@@H](c1cc(C(F)(F)F)nc2c(C(F)(F)F)cccc12)[C@H]1CCCCN1,Potency,[1],7.56 µM (active)
same,Potency,[2],23.9 µM (active)
same,Potency,[3],8.49 µM (active)
same,Potency,[4],26.8 µM (active)
same,Potency,[5],23.9 µM (active)
same,Potency,[6],21.3 µM (active)
same,Potency,[7],15.1 µM (active)
same,Potency,[8],inactive
same,Potency,[9],23.9 µM (active)
same,Potency,[10],inactive
same,Potency,[13],21.3 µM (active)
same,Potency,[14],7.56 µM (active)
same,Potency,[15],7.56 µM (active)
same,Potency,[19],26.8 µM (active)
same,Potency,[18],inactive
CC(=O)O[C@@H]1C[C@@H]2CC[C@@]1(C)C2(C)C,Potency,[1],inactive
same,Potency,[2],inactive
same,max response,[3],0.199%
same,Potency,[4],inactive
same,Potency,[5],inactive
same,Potency,[6],inactive
same,Potency,[7],inactive
same,Potency,[8],inactive
same,Potency,[9],inactive
same,Potency,[10],inactive
same,Potency,[11],inactive
same,Potency,[12],inactive
same,Potency,[13],inactive
same,Potency,[14],inactive
same,Potency,[15],inactive
same,Potency,[16],inactive
same,Potency,[17],inactive
same,Potency,[19],inactive
same,Potency,[18],inactive
Cc1cccc(Br)c1,Potency,[1],inactive
same,Potency,[2],inactive
same,max response,[3],0.0661%
same,Potency,[4],inactive
same,Potency,[5],inactive
same,Potency,[20],inactive
same,Potency,[6],inactive
same,Potency,[7],inactive
same,Potency,[8],inactive
same,Potency,[10],inactive
same,Potency,[11],inactive
same,Potency,[12],inactive
same,Potency,[13],inactive
same,Potency,[14],inactive
same,Potency,[15],inactive
same,Potency,[16],inactive
same,Potency,[19],inactive
same,Potency,[18],inactive
CCCCCCCC(OC)OC,Potency,[1],inactive
same,Potency,[2],inactive
same,max response,[3],5.48%
same,Potency,[4],inactive
same,Potency,[5],inactive
same,Potency,[6],inactive
same,Potency,[7],inactive
same,Potency,[8],inactive
same,Potency,[9],inactive
same,Potency,[10],inactive
same,Potency,[11],inactive
same,Potency,[12],inactive
same,Potency,[13],inactive
same,Potency,[14],inactive
same,Potency,[15],inactive
same,Potency,[16],inactive
same,Potency,[17],inactive
same,Potency,[18],inactive
C#CC(O)CCC (stereo unspecified),Potency,[1],inactive
same,Potency,[2],inactive
same,max response,[3],0.0439%
same,Potency,[4],inactive
same,Potency,[5],inactive
same,Potency,[6],inactive
same,Potency,[7],inactive
same,Potency,[8],inactive
same,Potency,[9],inactive
same,Potency,[10],inactive
same,Potency,[11],inactive
same,Potency,[12],inactive
same,Potency,[13],inactive
same,Potency,[14],inactive
same,Potency,[15],inactive
same,Potency,[16],inactive
same,Potency,[17],inactive
same,Potency,[19],inactive
same,Potency,[18],inactive
NC(=O)C(=O)N/N=C/c1ccc([N+](=O)[O-])o1,Potency,[1],inactive
same,Potency,[2],inactive
same,max response,[3],5.32%
same,Potency,[4],inactive
same,Potency,[5],inactive
same,Potency,[20],inactive
same,Potency,[6],inactive
same,Potency,[8],inactive
same,Potency,[10],inactive
same,Potency,[12],inactive
same,Potency,[13],inactive
same,Potency,[14],inactive
same,Potency,[15],inactive
same,Potency,[16],inactive
same,Potency,[17],inactive
same,Potency,[19],inactive
same,Potency,[18],inactive
O=S(=O)(O)CCCN1CCOCC1,Potency,[1],inactive
same,Potency,[2],inactive
same,max response,[3],12.7%
same,Potency,[4],inactive
same,Potency,[5],inactive
same,Potency,[20],inactive
same,Potency,[6],inactive
same,Potency,[7],inactive
same,Potency,[8],inactive
same,Potency,[10],inactive
same,Potency,[11],inactive
same,Potency,[12],inactive
same,Potency,[13],inactive
same,Potency,[14],inactive
same,Potency,[15],inactive
same,Potency,[16],inactive
same,Potency,[17],inactive
same,Potency,[19],inactive
same,Potency,[18],inactive
CCCCOC(=O)C(C)CC (stereo unspecified),Potency,[1],inactive
same,Potency,[2],inactive
same,max response,[3],1.36%
same,Potency,[4],inactive
same,Potency,[5],inactive
same,Potency,[6],inactive
same,Potency,[7],inactive
same,Potency,[8],inactive
same,Potency,[9],inactive
same,Potency,[10],inactive
same,Potency,[11],inactive
same,Potency,[12],inactive
same,Potency,[13],inactive
same,Potency,[14],inactive
same,Potency,[15],inactive
same,Potency,[16],inactive
same,Potency,[17],inactive
same,Potency,[19],inactive
c1cc[nH]c1,Potency,[1],inactive
same,Potency,[2],inactive
same,max response,[3],10.9%
same,Potency,[4],inactive
same,Potency,[5],inactive
same,Potency,[20],inactive
same,Potency,[6],inactive
same,Potency,[8],inactive
same,Potency,[9],inactive
same,Potency,[10],inactive
same,Potency,[11],inactive
same,Potency,[12],inactive
same,Potency,[13],inactive
same,Potency,[14],inactive
same,Potency,[15],inactive
same,Potency,[16],inactive
same,Potency,[17],inactive
same,Potency,[18],inactive
CCCCCCCCCCCCCCNCCO,Potency,[1],21.3 µM (active)
same,Potency,[2],19 µM (active)
same,Potency,[3],12 µM (active)
same,Potency,[4],19 µM (active)
same,Potency,[5],10.7 µM (active)
same,Potency,[20],10.7 µM (active)
same,Potency,[6],7.56 µM (active)
same,Potency,[7],7.56 µM (active)
same,Potency,[9],19 µM (active)
same,Potency,[11],7.56 µM (active)
same,Potency,[12],21.3 µM (active)
same,Potency,[13],19 µM (active)
same,Potency,[14],15.1 µM (active)
same,Potency,[15],23.9 µM (active)
same,Potency,[16],21.3 µM (active)
same,Potency,[18],inactive
CCCCCCCC/C=C\CCCCCCCC(=O)NCc1ccc(O)c(OC)c1,Potency,[1],1.69 µM (active)
same,Potency,[2],inactive
same,Potency,[3],4.25 µM (active)
same,Potency,[4],inactive
same,Potency,[5],inactive
same,Potency,[20],inactive
same,Potency,[6],inactive
same,Potency,[7],inactive
same,Potency,[8],inactive
same,Potency,[10],inactive
same,Potency,[12],inactive
same,Potency,[13],inactive
same,Potency,[14],2.39 µM (active)
same,Potency,[15],1.51 µM (active)
same,Potency,[16],inactive
same,Potency,[17],inactive
same,Potency,[19],inactive
same,Potency,[18],inactive
CC(C)=CCCC(C)O (stereo unspecified),Potency,[1],inactive
same,Potency,[2],inactive
same,max response,[3],0.513%
same,Potency,[4],inactive
same,Potency,[5],inactive
same,Potency,[6],inactive
same,Potency,[7],inactive
same,Potency,[8],inactive
same,Potency,[9],inactive
same,Potency,[10],inactive
same,Potency,[11],inactive
same,Potency,[13],inactive
same,Potency,[14],inactive
same,Potency,[15],inactive
same,Potency,[16],inactive
same,Potency,[17],inactive
same,Potency,[19],inactive
same,Potency,[18],inactive
